NS1 function inh = qHTS Assay for Inhibitors of Influenza NS1 Protein Function; Potency, µM (series often up to 46.1 µM); hit rate 0.4% among 270,000; calls by dose curve; further: actives are rising curves; nearly all actives have a fitted effect of over 50% in size
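A cell-based growth assay was used: compounds that relieve NS1-induced slow growth of budding yeast raise OD600. Assay medium was yeast nitrogen base with ammonium sulphate and -URA supplement, pH 6.0, with 2% galactose.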
SARS PLpro yeast = qHTS of Yeast-based Assay for SARS-CoV PLP | S. cerevisiae expressing SARS-CoV PLpro, growth rescue | hit rate 0.19% among 330,000 | Potency, µM (series often up to 32.9 µM), most hits filed as activators; calls by dose curve; further: nearly all actives have a fitted effect of over 55% in size
Pf growth 96h = Primary qHTS for delayed death inhibitors of the malarial parasite plastid, 96 hour incubation; hit rate 6.9% among 320,000; AID 504834, 2011; Potency, µM (titrated, usually from 28.7 µM), usual class: inhibitors; P. falciparum luciferase reporter growth, 96 h
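Two-generation exposure (96 h) targets delayed-death phenotype. Reporter parasites carrying integrated firefly luciferase, in red cells at 2% hematocrit and 0.05% parasitemia final, kept at 37 C, 5% CO2; luminescence loss indicates inhibition.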
Pf growth 48h = Primary qHTS for delayed death inhibitors of the malarial parasite plastid, 48 hour incubation. Potency, µM (highest dose often 28.7 µM), usual class: inhibitors. hit rate 5.9% among 310,000. AID 504832, 2011. P. falciparum luciferase growth in erythrocytes, 48 h
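Cell-based growth assay: transgenic P. falciparum expressing firefly luciferase, cultured in red cells within RPMI 1640 containing 0.5% w/v Albumax, 24 mM bicarbonate and gentamycin. A drop in luciferase activity indicates inhibition.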
Of the large screens only hits and unclear results are named; the others gave an inactive call. Only some compounds are listed: those with a hit (about 10% of all), similar ones and a draw of the others. Unless noted, the call rests on the fitted dose curve; in most records, active means well fitted inhibition curve with a large enough effect; inconclusive means small, poorly fitted or top-dose-only effect, or another doubt; inactive means no such curve, though single readings can be large or run the other way.

Cc1nc(N2CCN(c3ccccn3)CC2)c2c(C)c(C(=O)Nc3c(F)cc(F)cc3Br)sc2n1	Pf growth 48h 12µM
COc1ccc(-c2n[nH]c3c2CN(C(=O)c2ccc(OC)c(OC)c2)CC3)cc1	Pf growth 96h 11.7µM, Pf growth 48h inconclusive
CC(=NCCCn1ccnc1)c1c(C)[nH]n(-c2ccc([N+](=O)[O-])cc2)c1=O	Pf growth 48h inconclusive
CCOc1ccc(S(=O)(=O)N2CCCC(C(=O)Nc3ccccc3)C2)cc1 (stereo not drawn)	none
Brc1cccc(CNc2nc3ccccc3n2CCN2CCOCC2)c1	Pf growth 48h inconclusive
CC(C)CC(C)N1CCC(n2nccc2NC(=O)CCc2ccccc2)CC1 (stereo not drawn)	Pf growth 96h inconclusive
COc1cc(Nc2c3c(nc4ccccc24)CCC3)cc(OC)c1OC	Pf growth 48h 12µM
CCOc1ccc(C(=O)Nc2c(C(=O)N3CCC(N4CCCCC4)CC3)oc3ccccc23)cc1	Pf growth 96h inconclusive, Pf growth 48h inconclusive
CN(C)S(=O)(=O)c1cccc(NC(=O)c2ccc(S(=O)(=O)N3CCCCC3)cc2)c1	Pf growth 96h inconclusive, Pf growth 48h inconclusive (no result: NS1 function inh)
CCN(CC)CCC[C@H](C)Nc1ccnc2cc(Cl)ccc12	Pf growth 96h 0.0426µM, Pf growth 48h 0.0478µM (no result: NS1 function inh, SARS PLpro yeast)
CC(=O)c1ccc(NC(=O)C[n+]2ccc(N(C)C)cc2)cc1	Pf growth 96h inconclusive, Pf growth 48h inconclusive
CC(C)(Oc1ccc(Cl)cc1)C(=O)NC1CCCCC1	Pf growth 48h 12µM (no result: NS1 function inh)
CCOC(=O)c1ccc(OC(=O)CCCCCN=C(N)N)cc1	Pf growth 96h 4.55µM, Pf growth 48h inconclusive (no result: NS1 function inh, SARS PLpro yeast)
Cn1c(=O)cc(SCC(=O)NCCCN2CCOCC2)c2ccccc21	Pf growth 96h inconclusive
ClCC1CO1 (stereo not drawn)	none (no result: NS1 function inh, SARS PLpro yeast)
Cc1ccc(-c2nc(S(=O)(=O)c3ccc(F)cc3)c(SCC(=O)NCC3CCCO3)o2)cc1 (stereo not drawn)	none
Nc1nc(C(=O)N2CCOCC2)nn1C(=O)c1ccc(Cl)cc1	Pf growth 96h 10µM
CCC[C@@H](CN[C@@H](CNC)C(C)C)NCCCCc1ccccc1	Pf growth 96h 12µM, Pf growth 48h inconclusive
CC1CN(C)CCC1OC(=O)c1ccccc1 (stereo not drawn)	Pf growth 96h 2.1µM
COC(=O)C1=C(CN2CCSCC2)NC(=O)NC1c1cc(C)ccc1C (stereo not drawn)	Pf growth 48h inconclusive
CC(C)N1CCN(Cc2ccc(OCc3ccccc3)cc2)CC1CCO (stereo not drawn)	Pf growth 96h inconclusive
CCc1ccc(NC(=O)c2ccc3c(=O)n4c(nc3c2)CCCCC4)cc1	Pf growth 48h inconclusive
O=C(Nc1cccc(S(=O)(=O)N2CCCC2)c1)c1cccc(OC(F)F)c1	Pf growth 96h 9.3µM, Pf growth 48h inconclusive (no result: NS1 function inh)
Cc1cc(N2CCC(C)CC2)nc(-c2ccccc2O)n1	none
Cc1ccc(NS(=O)(=O)c2ccc(-c3ccc(=O)[nH]n3)o2)cc1Cl	Pf growth 96h 9.3µM
O=C(CSc1nnc(Cc2cccs2)n1-c1ccccc1)NCc1ccc2c(c1)OCO2	none (no result: Pf growth 96h)
CCOC(=O)C1(Cc2ccccc2)CCN(Cc2cn(CC(=O)OC)c3ccccc23)CC1	Pf growth 96h 5.22µM, Pf growth 48h inconclusive
CC(C)C[C@H](NC(=O)c1nc[nH]c1C(=O)N[C@@H](CCCCNC(=O)OC(C)(C)C)C(=O)OC(C)(C)C)C(=O)OC(C)(C)C	Pf growth 96h 2.1µM, Pf growth 48h 3.7µM
COc1ccc(/C=C(/NC(=O)c2ccccc2Cl)C(=O)O)cc1	none
COc1ccc(/C=C/C(=O)Nc2cc(C)nn2-c2nc3ccccc3[nH]2)cc1	Pf growth 96h inconclusive, Pf growth 48h inconclusive
COc1ccccc1OCCCOc1c(C)cc(C)cc1Br	Pf growth 96h inconclusive, Pf growth 48h inconclusive
C[C@H](CO)N1C[C@H](C)[C@@H](CN(C)S(=O)(=O)c2ccc(F)cc2)Oc2ccc(NC(=O)C3CCCCC3)cc2C1=O	none (no result: NS1 function inh, Pf growth 96h, Pf growth 48h)
COc1ccc(NCC(O)Cn2c(C)c(C)c3ccccc32)cc1 (stereo not drawn)	Pf growth 96h 7.4µM, Pf growth 48h inconclusive
COc1ccccc1CNC(=O)CCC1N=C2c3ccccc3N=C(SCC(=O)NCC3CCCO3)N2C1=O (stereo not drawn)	Pf growth 96h 4.15µM
CCOc1ccc(NC(=O)CCCn2nc(C)c3c(C)n(-c4ccccc4)nc3c2=O)cc1	Pf growth 96h 12µM, Pf growth 48h inconclusive
CN1CCN(c2nc3c(c(=O)[nH]c(=O)n3C)n2CCCSc2ncccn2)CC1	Pf growth 96h 13µM
COC(=O)c1c(NC(=O)CN2CCN(c3ncccn3)CC2)sc(C(N)=O)c1C	Pf growth 48h inconclusive
Cc1cc(N)n(Cc2ccc(Cl)cc2)n1	none

Screens as filed in PubChem.
